Compound activity deposited in PubChem BioAssay by National Center for Advancing Translational Sciences (NCATS).
Pf growth 48h = Primary qHTS for delayed death inhibitors of the malarial parasite plastid, 48 hour incubation. Potency, µM (titrated, usually from 28.7 µM), for inactives: at the highest dose activity change, negative = inhibition, most hits filed as inhibitors. 5.9% of 310,000 active. P. falciparum luciferase growth in erythrocytes, 48 h. AID 504832, 2011; also: potency is read from the fitted curve at half-maximal effect; % is scaled to controls: 0 for no effect and ±100 for the full control effect
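Luciferase-expressing P. falciparum in infected erythrocytes (2% hematocrit, 0.1% parasitemia final) in RPMI 1640/0.5% Albumax were exposed to compound for 48 hours at 37 C, 5% CO2; growth read as luminescence.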
CHX counter = Cycloheximide Counterscreen for Small Molecule Inhibitors of Shiga Toxin. cell reporter, cycloheximide protein synthesis inhibition counterscreen. max response, %. 12% of 300,000 active. AID 2314, 2010; in the data active = max response mostly above about 13%, no sharp cut-off; inactive = mostly below about 14%; also: read at 38.3 µM for the half of the compounds with a filed dose; 0% is about no effect
Pf growth 96h = Primary qHTS for delayed death inhibitors of the malarial parasite plastid, 96 hour incubation. P. falciparum luciferase reporter growth, 96 h. 6.9% of 320,000 active. Potency, µM (highest dose often 28.7 µM), for inactives: top-dose activity change, negative = inhibition, hits mostly inhibitors; also: potency is read from the fitted curve at half-maximal effect; % is scaled to controls: 0 for no effect and ±100 for the full control effect
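P. falciparum expressing integrated firefly luciferase, in erythrocytes at 2% hematocrit, 0.05% parasitemia, incubated with compounds 96 h at 37 C, 5% CO2. Growth inhibition read as loss of luminescence; two-generation exposure targets delayed-death apicoplast inhibitors.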
Shiga inhibitor = A qHTS for Small Molecule Inhibitors of Shiga Toxin | inhibition, % at 38.7 µM | Vero cells, Shiga toxin protein synthesis inhibition reporter | 9.2% of 290,000 active; in the data active = inhibition mostly above about 28%, no sharp cut-off; inactive = mostly below about 43%; also: 0% is about no effect
HCMV inh = qHTS Assay for inhibitors of the human cytomegalovirus (HCMV). HFF cells, HCMV-luciferase reporter, 72 h; hits give low values. activity change, negative = inhibition, % at 57.5 µM. 4.5% of 410,000 active. AID 1259415, 2018; in the data active = activity change below about -60%; inconclusive = no clear call, values can overlap the other calls; inactive = above about -39%; also: % is scaled to controls: 0 for no effect and ±100 for the full control effect
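Two-dose cell screen: HFF monolayers treated with compounds and infected with luciferase-expressing HCMV at 1 PFU/cell, 72 h at 37C, then lysed for luciferase measurement.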
HCV inhibitor = qHTS Assay for Inhibitors of Hepatitis C Virus (HCV); Huh7.5.1 HCVcc-Cre infection, luciferase reporter, 44 h; Potency, µM (doses to about 41.8 µM), for the others: at the highest dose activity change, negative = inhibition, usual class: inhibitors; 3.4% of 340,000 active; AID 651820, 2012; also: potency is read from the fitted curve at half-maximal effect; % is scaled to controls: 0 for no effect and ±100 for the full control effect
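Cells seeded at 1,000/well and cultured 4 h, then compounds added followed by HCVcc-Cre virus (~0.5 moi). After 44 h further culture, luciferase substrate was added, plates held 15 min at room temperature, and luminescence read for 15 sec.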
* hit, by the source's call; ? = inconclusive; · = no result shown; + = active, no number; [ ] = remark or other dose. Rows were chosen to be rich in hits. Some 21% of all compounds tested hit in one or more screens of this group. Unless noted, calls follow the shape of the dose curve; as a rule, active = well fitted inhibition curve with a large enough effect; inconclusive = small, poorly fitted or top-dose-only effect, or another doubt; inactive = no such curve, though single readings can be large or run the other way.

SMILES	Pf growth 48h	CHX counter	Pf growth 96h	Shiga inhibitor	HCMV inh	HCV inhibitor
N#Cc1ccc(OCC(=O)N2CCN(S(=O)(=O)c3cccc(Cl)c3)CC2)cc1	?	·	9.3µM*	·	-6	-22%
COCCn1c(SCCCC(=O)c2ccc(Br)cc2)nnc1-c1ccncc1	·	-5	13µM*	-19	-71*	7.9µM*
CS(=O)(=O)c1nc(S(=O)(=O)c2ccc(Cl)cc2)c(N2CCCCCC2)s1	?	-3	13µM*	12	?	-2%
CCCC(=O)NC(c1ccc(C(C)C)cc1)c1ccc2cccnc2c1O (stereo unspecified)	1.5µM*	-2	15µM*	-10	-98*	1.8µM*
Cc1ccc(S(=O)(=O)NCC(=O)NCC(=O)OC(C(=O)NC(N)=O)C(C)C)cc1C (stereo unspecified)	2%	-2	?	12	0	2%
C/C(CC(=O)NC12CC3CC(CC(C3)C1)C2)=N\NC(=O)c1ccc(C)cc1	0%	10*	1%	18*	3	12%
O=[N+]([O-])c1cnn(-c2nc(-c3cccs3)cc(C(F)(F)F)n2)c1	10µM*	-6	?	-9	-99*	-27%
COc1cc(CNCCO)cc(Br)c1OCc1ccccc1Cl	?	-5	12µM*	-13	-36	?
COc1cc(C(=O)NCC(=O)N/N=C(/C)c2cccs2)cc(OC)c1OC	0%	1	1.7µM*	-15	9	-4%
CS(=O)(=O)N(CCCC(=O)N1CCCCCC1)c1cccc(Cl)c1	322%	-1	?	-17	9	11%
Cc1ccc(NC(=O)/C=C/c2ccc([N+](=O)[O-])s2)c(C)c1	10µM*	22*	3.3µM*	+	-101*	?
CC1C(=O)CC2C3(C)CCC2(C(C)C(=O)O)C(=O)C13 (stereo unspecified)	3%	·	-9%	·	·	·
Cc1[nH]c(-c2ccccn2)nc(=S)c1Cl	?	-2	?	-2	-27	24%
Cc1ccc([N+](=O)[O-])cc1NC(=O)CCCOc1ccccc1	19%	0	7%	-7	-9	4%
C#CCOCCOCCOCCNc1nc(N2CCOCC2)nc(N2CCN(C(=O)CCCCCCCCCCNC(=O)[C@H]([C@@H](C)CC)n3cc(CCCCN=C(N)N)nn3)CC2)n1	0.37µM*	·	0.52µM*	·	-31	-3%
C/C(=N\OC(=O)NC(C)C)c1sc(-c2ccc(Cl)cc2)nc1C	94%	34*	138%	112*	49	?
Cc1ccc(NC(=O)C2C3C=CC4(O3)C2C(=O)N(CCCN2CCOCC2)C4C(=O)NC2CCCCC2)cc1Cl (stereo unspecified)	2%	-5	2.1µM*	22	-14	?
CCCc1ccc(C(=O)CN2C(=O)C(=O)N(C3CCCC3)C2=O)cc1	37%	·	0%	·	6	0%
CCc1cccc(NC(=O)C2CCCN(S(=O)(=O)c3cccs3)C2)c1 (stereo unspecified)	?	3	43%	12	-4	?
COC(=O)c1ccc2c(c1O)C(=O)c1ccccc1C2=O	·	39*	4.1µM*	64*	-15	?
Cc1cc(C)nc(NS(=O)(=O)c2ccc(NC(=O)c3ccc4c(c3)OCCO4)cc2)n1	1%	1	16%	-4	-12	12%
Cc1cc([N+](=O)[O-])ccc1NC(=O)CSc1nccn1C	·	·	·	·	-4	·
COc1ccc(-c2cc(C(=O)N3CC4(C)CC3CC(C)(C)C4)no2)cc1OC (stereo unspecified)	0.93µM*	-3	?	-4	5	8%
Cc1cc(C(=O)N/N=C/c2ccc(Br)o2)n[nH]1	21%	11	14%	31	-14	4%
C[C@@H]1O[C@@H](O[C@@H]2C=C3CCC4C(CC[C@]5(C)[C@@H](c6ccc(=O)oc6)CC[C@]45O)[C@@]3(C)CC2)[C@H](O)[C@H](O)[C@H]1O (stereo partly specified)	-8%	·	?	·	-99*	?
SMILES	Pf growth 48h	CHX counter	Pf growth 96h	Shiga inhibitor	HCMV inh	HCV inhibitor
CCS(=O)(=O)N1CCC2(CC1)OCCN2S(=O)(=O)c1ccc(OC)cc1	-7%	·	11%	·	-14	0%
COC(=O)c1ccc(C23CC4(C2)[C@H](CN(Cc2ccc(-c5ccccc5)cc2)[C@@H]4c2ccccc2)C3c2ccccc2)cc1 (stereo partly specified)	?	-4	?	17	25	15%
CC(=O)N1CCN(c2ccc(NC(=O)c3ccc(C(C)(C)C)cc3)cc2)CC1	10µM*	32*	1%	45*	-86*	?
CCOc1ccc2nc(NC(=O)c3cccnc3)sc2c1	56%	75*	39%	122*	64	3%
CCCC(c1nnnn1Cc1ccco1)N1CCN(c2ccccc2)CC1 (stereo unspecified)	?	0	20%	18	-17	4%
CCOc1cc(C2C(C(=O)c3ccccc3)=C(C(=O)OC)Nc3nnnn32)ccc1O (stereo unspecified)	3%	23*	?	33	31	6%
Cc1cc(F)ccc1NC(=O)c1csc2c1CCC(C)C2 (stereo unspecified)	·	·	·	·	33	·
Clc1cccc(-c2ccc3nccn3c2)c1Cl	·	·	·	·	-39	·
CCOc1ccc(C(CCc2ccccc2)NC(=O)c2ccccc2F)cc1OCC (stereo unspecified)	·	-2	1.5µM*	-4	45	-23%
O=c1c(Cc2ccc(F)cc2)c(O)ccn1CCCN1CCOCC1	-25%[5.75 µM]	-6	20%	-3	27	-4%
CCN1CCN(Cc2cc(OC)c(OC)cc2[N+](=O)[O-])CC1	58%	-2	74%	8	38	2%
COC(=O)c1ccc(C2Nc3c(C)cc(C)cc3C3C=CCC32)cc1 (stereo unspecified)	·	·	·	·	-4	·
CCC(CC)=NNC(=O)c1ccccc1OCc1ccc(F)cc1	11%	6	?	-3	?	?
CCC(C)Nc1nc(N)c([N+](=O)[O-])c(Nc2cc(OC)ccc2OC)n1 (stereo unspecified)	?	-1	?	15	?	?
CCOC(=O)C1=CCN(S(=O)(=O)c2ccccc2Cl)C1c1cccc(Cl)c1 (stereo unspecified)	·	·	·	·	-29	·
c1ccc(Sc2ncnc3c2oc2ccccc23)cc1	105%	33*	30%	81*	·	-25%
COc1cccc(C(C(=O)NC(C)(C)C)N(Cc2ccc(C)cc2)C(=O)CCC(=O)Nc2cc(C)on2)c1OC (stereo unspecified)	?	-5	?	-12	-16	11µM*
Oc1ccc(Br)cc1-c1cc(-c2ccc(Cl)cc2)n[nH]1	1.2µM*	22*	·	93*	-77*	10µM*
Cc1cccc(C)c1OCC(O)CN1CCN(c2ccccn2)CC1 (stereo unspecified)	-4%	-1	-7%	-2	-21	24%
